RORg inh = inhibitors of mouse ROR gamma transcriptional activity; P51450; Drosophila S2 Gal4-RORgamma UAS-luciferase reporter, 20 h; Potency, µM (highest dose often 53.6 µM), without a hit: at the highest dose activity change, negative = inhibition, actives largely listed as inhibitors; 310,000 tested, 5.4% active; AID 2551; also: % is scaled to controls: 0 for no effect and ±100 for the full control effect; nearly all actives have a fitted effect of over 60% in size
Target sequence (P51450 whole entry, looked up, the tested form may be a part): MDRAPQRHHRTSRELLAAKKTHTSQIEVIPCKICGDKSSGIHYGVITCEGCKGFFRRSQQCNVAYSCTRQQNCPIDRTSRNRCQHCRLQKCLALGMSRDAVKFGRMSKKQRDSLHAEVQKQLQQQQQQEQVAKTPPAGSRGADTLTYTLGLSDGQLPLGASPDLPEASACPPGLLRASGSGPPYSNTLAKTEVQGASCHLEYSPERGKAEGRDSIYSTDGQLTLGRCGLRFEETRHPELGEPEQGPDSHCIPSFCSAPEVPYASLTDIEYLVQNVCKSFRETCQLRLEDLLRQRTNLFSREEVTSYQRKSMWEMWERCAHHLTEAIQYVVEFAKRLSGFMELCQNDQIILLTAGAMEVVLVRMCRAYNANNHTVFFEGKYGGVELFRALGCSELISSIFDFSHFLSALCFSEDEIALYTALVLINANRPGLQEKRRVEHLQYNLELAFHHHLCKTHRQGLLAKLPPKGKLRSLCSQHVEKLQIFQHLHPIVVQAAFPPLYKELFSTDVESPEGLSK
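In this cell-based reporter format, copper sulfate (700 uM final) drives Gal4–ROR gamma fusion expression from a metallothionein promoter in Drosophila Schneider cells; compounds preincubated 1 hr, reporter read after 20 hr at ambient temperature.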
ATXN viability = viability counter-screen for ATXN expression inhibitors. S2 cells (HEK-293 line with an ATXN2-luciferase reporter) viability, CellTiter-Fluor protease fluorescence, 24 h. Potency, µM (series often up to 56.7 µM), most hits filed as cytotoxic. 400,000 tested, 0.49% active. AID 651635; also: nearly all actives have a fitted effect of over 40% in size
TGFb SMAD3 inh = TGF-b pathway inhibition. HepG2 CAGA-GFP TGF-b/SMAD3 reporter, GFP fluorescence, 18 h; TGF-beta stimulated, 500 pg/mL final. Potency, µM (doses to about 46.1 µM), for inactives: at the highest dose activity, negative = inhibition, most hits filed as inhibitors. 410,000 tested, 1.2% active; also: % is scaled to controls: 0 for no effect and ±100 for the full control effect; nearly all actives have a fitted effect of over 65% in size
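HEPG2 CAGA-GFP, 1000 cells/well; 2 h settle, 37 C; cpd via pin tool; TGF-b 500 pg/mL final; 18 h, 37 C; GFP imaging ex488/em500-530; %Activity normalised to -TGF-b and +DMSO controls; CRC fit, curve class.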
ATXN2 expr inh = reduces ATXN2 reporter expression in HEK-293 cells; 360,000 tested, 0.72% active; HEK-293 ATXN2-luciferase reporter, luminescence, 24 h; AID 1745845; Potency, µM (top dose mostly 57 µM), for inactives: at the top dose activity change, negative = inhibition, hits mostly inhibitors; also: % is scaled to controls: 0 for no effect and ±100 for the full control effect; nearly all actives have a fitted effect of over 55% in size
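qHTS (up to 57 uM final) was run with 24 h compound exposure of reporter cells at 37 °C. Each well was multiplexed: SteadyGlo luminescence measured ATXN2-luciferase expression after a fluorogenic Gly-Phe-AFC viability readout (25 uM final).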
HepG2 viability = counter-screen for TGF-b inhibitors: cytotoxicity in HepG2 cells; HepG2 CAGA-GFP viability, ATP luminescence, 18 h; Potency, µM (titrated, usually from 46.1 µM), inactives show at the top dose activity change, negative = cytotoxicity, hits mostly cytotoxic; 410,000 tested, 0.76% active; AID 588856
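HepG2 CAGA-GFP cells (1000/well, DMEM with 1% FBS) received compound, then TGF-beta at 500 pg/mL final, and were incubated 18 hours at 37 degrees C. Viability was read by CellTiter-Glo luminescence. Media-only wells were set as complete cell-killing and DMSO as no toxicity.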
VP16 counter = Gal4-VP16 reporter inhibition counter-screen | Drosophila S2 Gal4-VP16 UAS-luciferase, luminescence, 20 h | Potency, µM (doses to about 53.6 µM), inactives show at the highest dose activity, negative = inhibition, usual class: inhibitors | 310,000 tested, 3.5% active | AID 2546;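 also: Gal4-VP16 expression switched on by copper sulfate through the metallothionein promoter; % is scaled to controls: 0 for no effect and ±100 for the full control effect; nearly all actives have a fitted effect of over 50% in size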
* = called active by the depositor; i = inactive; ? = inconclusive; / = no result given; ! = not confirmed by another sample; [ ] = dose if it differs, or a comment. A selection: hits, their analogues and other compounds. The true share with any hit is near 6.1%. Calls follow the shape of the dose curve; as a rule, active = well fitted curve in the direction sought with a large enough effect; inconclusive = small, poorly fitted or top-dose-only effect, or another doubt; inactive = no such curve, though single readings can be large; an effect the other way counts as inactive or inconclusive. Potency is read from the fitted curve at half-maximal effect.

SMILES	RORg inh	ATXN viability	TGFb SMAD3 inh	ATXN2 expr inh	HepG2 viability	VP16 counter
O=C(NCCOc1ccccc1)C1Nc2ccc(C(F)(F)F)cc2C2c3ccccc3CC12 (centres undefined)	/	i	?	-36.7%	15.8µM*	/
CC[C@@H]1CC=C[C@H]2[C@H]1C(=O)N(Cc1ccccc1)[C@H]2c1ccoc1	?	/	12.6µM*	?	-33.1%	?
CCn1c(CNC(=O)COc2ccc(C(C)C)cc2)nnc1SCC(=O)Nc1ccccc1F	-30.3%	i	-10.3%	8.6%	-0.6%	?
CC[C@]1(c2ccccc2OC)ON(c2ccccc2C(F)(F)F)C1=O	/	/	10µM*	?	15.8µM*	/
Cc1cccc(CNc2ncnc3ccc(-c4ccc(C(=O)N(C)C)cc4)cc23)c1	-12.9%	/	/	/	/	?
CCC1CC=CC2C1C(=O)N(Cc1ccccc1)C2c1ccoc1 (centres undefined)	?	/	10µM*	/	-100.3%	?
COc1cc(-c2cc(C)c3cccc(OC)c3n2)cc2c1OCCN(C(=O)Cn1nc(C)cc1C)C2	/	i	/	/	/	/
O=S1(=O)CCOC[C@H](c2ccccc2)N1Cc1ccc(Cl)c(Cl)c1	/	/	?	/	-11.3%	/
Cc1cc(C(=O)CCl)c(C)n1CCc1ccc(Cl)cc1	12.6µM*	?	?	25.1µM*	17.8µM*	?
CN(C)c1nc(Cc2ccc(NC(=O)c3ccc4ccccc4c3)cc2)nc(Cl)c1CC(=O)O	/	/	/	-1.2%	/	/
C#CCOCCOCCOCCNc1nc(N2CCN(C(=O)CCCCCCCCCCNC(=O)[C@H](CCC(=O)O)n3cc(CCCCCN)nn3)CC2)nc(N2CCN(C(=O)CCCCCCCCCCNC(=O)[C@@H]([C@H](C)O)n3cc(C)nn3)CC2)n1	/	i	-4.8%	-5.4%	-24.9%	/
C[C@@H](C(=O)NCc1ccccc1)[C@@H]1C[C@@]1(C)[C@@H](NC(=O)OCc1ccccc1)c1ccccc1	?	i	0.5%	-15.9%	2.4%	-3.9%
CCCN(CCC)c1nc(-c2ccccn2)nc2ccccc12	3.55µM*	?	?	?	-54.1%	5.01µM*
C[C@H](NC(=O)c1ccccc1)C(=O)Nc1nc(-c2ccccn2)cs1	-3.7%	i	-7.1%	?	-19.9%	-6.7%
CC1CC2=C(NC(=S)NC2c2cccc(F)c2)/C(=C/c2cccc(F)c2)C1 (centres undefined)	1µM*	i	?	-25.7%	-6.6%	4.47µM*
CC(C)(C)OC(=O)N1CCC(c2c(C(=O)NC3CCCCC3)cnn2-c2cccc(Cl)c2)CC1	/	/	17.8µM*	/	4.0%	/
Cc1[nH]n(-c2ccccc2)c(=O)c1Sc1ccc(Cl)cc1	31.2%	i	0.0%	-6.5%	-26.3%	-11.1%
COc1cc2c(NC3CCN(C(C)C)CC3)nc(N3CCCN(C)CC3)nc2cc1OCCCN(C)C	/	/	10µM*	/	-8.0%	/
C/C(=N\NC(=O)COc1cccc(C)c1)c1ccc2ccccc2c1O	4.47µM*	i	5.62µM*	?	-58.6%	3.98µM*
CCCN1CNC(=S)N(c2cccc(C)c2)C1	11.2µM*	i	13.8%	8.2%	-14.1%	-23.7%
C=CCn1c(CSCc2ccc(F)cc2)n[nH]c1=S	3.16µM*	i	-13.1%	/	-11.8%	3.55µM*
Cc1cccc(Cn2nnc3c2C(=O)c2ccccc2C3=O)c1	6.4%	/	3.16µM*	/	-57.5%	-5.4%
Cc1ccc2nc(-c3ccco3)c(Nc3ccc4c(c3)OCCO4)n2c1	/	i	-14.4%	9.4%	-11.0%	/
Cc1nc2c(OCc3ccc(C(F)(F)F)cc3)cccn2c1N(C)Cc1cccs1	/	31.6µM*	?	?	-100.8%	/
Cc1ccc(C)c(N2CCN(C(=S)NC3CCCCC3)CC2)c1	-37.8%	i	1.4%	-20.8%	1.5%	-0.1%
SMILES	RORg inh	ATXN viability	TGFb SMAD3 inh	ATXN2 expr inh	HepG2 viability	VP16 counter
CCC1CCCCN1CC(=O)Nc1cc(C)nn1-c1nc(C)cc(C)n1 (centres undefined)	0.398µM*	i	?	?	-33.3%	1.26µM*
Cc1cccc(OCC(=O)NCc2ccccc2)c1	44.4%	i	2.3%	13.9%	-15.1%	29.8%
COc1ccccc1Cn1c(CNS(=O)(=O)c2cccc([N+](=O)[O-])c2)nc2cccnc21	/	/	?	/	-21.5%	/
Cc1cc(Nc2cccc(Cl)c2)nc2ccc(NC(=O)Cc3cccc(C(F)(F)F)c3)cc12	/	i	?	?	-59.2%	/
CC1(O)CC(c2ccc(Cl)cc2)=NN1C(=O)c1ccc(Cl)cc1 (centres undefined)	?	i	10µM*	/	-41.0%	?
N#CC1c2ccccc2C=CN1C(=O)N(c1ccccc1)c1ccccc1 (centres undefined)	/	?	8.91µM*	?	11.2µM*	/
COC(=O)C1CCN(Cc2ccc3c(c2)CN(C(=O)c2cc4ccccc4n2C)CCO3)CC1	/	i	/	/	/	/
CCn1cc([N+](=O)[O-])c(C(=O)N2N=C(c3ccc(O)c(OC)c3)CC2c2ccccc2O)n1 (centres undefined)	?	i	?	-11.7%	-7.0%	?
COc1cc(Cl)c(C)cc1NC(=O)CSc1cc(-c2ccccc2)nc(C)n1	/	/	-7.9%	/	-2.7%	/
CN[C@@H]1[C@@H](O[C@H]2O[C@H](CO)[C@@H](N)[C@H](O)[C@H]2O)O[C@H]2C[C@@H](N)[C@@H](O[C@H]3[C@H](O)[C@@H](O)[C@H](N)C[C@@H]3N)O[C@@H]2[C@@H]1O	/	i	/	/	/	/
C=CCn1cccc(/C=C/C(=O)c2ccc(C(C)(C)C)cc2)c1=S	?	/	?	25.1µM*	-108.4%	?
CC1CN(S(=O)(=O)c2ccc(C(=O)Nc3nnc(-c4ccc5c(c4)CCCC5)o3)cc2)CC(C)O1 (centres undefined)	0.112µM*	i	?	?	-3.8%	0.891µM*
O=C(CNS(=O)(=O)c1ccc([N+](=O)[O-])cc1)N/N=C/c1ccc(O)cc1O	-26.0%	i	-1.0%	23.8µM*	-32.4%	5.2%
CC(C)Nc1nc(NCCN2CCNC2=O)c2sccc2n1	/	i	11.5%	-7.3%	-1.3%	/
COc1ccc(-n2ncc3c(N(C)C4CCCCC4)ncnc32)cc1	0.251µM*	i	-5.3%	-36.5%	-5.1%	8.91µM*
Cc1c(Cl)cccc1NC(=S)NCC(C)C	6.31µM*	i	-7.3%	/	-2.5%	?
CCn1c(-c2cccn(Cc3ccccc3)c2=O)n[nH]c1=S	-31.7%	i	-10.7%	3.1%	6.2%	8.4%
CC[C@@H](C(=O)[C@@H](C)[C@@H](O)[C@H](C)CCc1ccc(C)c(O)c1C(=O)O)[C@H]1O[C@](CC)([C@H]2CC[C@](O)(CC)[C@H](C)O2)C[C@@H]1C	?	12.6µM*	10µM*	20µM*	-100.6%	6.31µM*
Cc1cc(OC(F)F)ccc1NC(=S)NC1CCCC1	2.51µM*	i	12.1%	4.3%	1.9%	7.08µM*
COc1ccc2nc(NC(=O)c3ccc(NC(=O)C4CCCO4)cc3)sc2c1 (centres undefined)	-20.6%	i	-11.4%	-3.1%	-30.4%	-17.4%
Cc1c(Cl)cccc1-n1ncc(C(=O)NC2CCCCC2)c1C1CCN(C(=O)OC(C)(C)C)CC1	/	i	-8.3%	10.6%	-12.4%	/
CN(C)CCOC(=O)C12CC3CC(C1)CC(C(=O)OCCN(C)C)(C3)C2	-2.3%	i	8.6%	-6.1%	12.9%	-2.8%
Cc1ccc(C)c(OCC(O)CN2CCN(CCN3C(=O)c4cccc5cccc(c45)C3=O)CC2)c1 (centres undefined)	-4.3%	?	?	?	-99.0%	?
Nc1nc(CN2CCN(c3ccccc3F)CC2)nc(N2CCCc3ccccc32)n1	11.2µM*	i	?	11.4%	-27.2%	?
